Bioassay records from PubChem.
A selection: hits, their analogues and other compounds. The true share with any hit is near 6.5%.
VACV Venus inh – qHTS for Stage-Specific Inhibitors of Vaccinia Orthopoxvirus: Venus Reporter Primary qHTS | Potency, µM (series often up to 36.5 µM), without a hit: at the highest dose activity change, negative = inhibition, usual class: inhibitors | 0.46% of 330,000 active | Vaccinia virus Venus reporter expression, fluorescence | AID 720580, 2013; calls by dose curve; tested in A549 cells; also: potency is read from the fitted curve at half-maximal effect; nearly all actives have a fitted effect of over 30% in size
MARV entry inh – qHTS for inhibitors of binding or entry into cells for Marburg Virus | Marburg virus pseudotyped entry inhibition, cell reporter | 1.8% of 300,000 active | Potency, µM (titrated, usually from 37.8 µM), for the others: top-dose activity change, negative = inhibition, actives largely listed as inhibitors; calls by dose curve; tested in HEK293 cells; also: potency is read from the fitted curve at half-maximal effect
HCMV antiviral – qHTS Assay for inhibitors of the human cytomegalovirus (HCMV). HFF cells, HCMV-luciferase reporter, 72 h; hits give low values. activity change, negative = inhibition, % at 57.5 µM. 4.5% of 410,000 active. AID 1259415, 2018; in the data active = activity change below about -60%; inconclusive = no clear call, values can overlap the other calls; inactive = above about -39%
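Compounds were evaluated in HFFs infected with an HCMV luciferase reporter virus (MOI 1 PFU/cell). Luciferase in lysates collected 72 h post infection served as the replication measure.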
FMDV inh – High Throughput Screening for Foot and Mouth Disease Virus Antivirals; Potency, µM (titrated, usually from 57.9 µM), for the others: at the top dose activity change, negative = inhibition, hits mostly inhibitors; 1.2% of 410,000 active; AID 1159524, 2015; FMDV antiviral cell-based qHTS; calls by dose curve; tested in HEK293T cells; also: read-out not given here; potency is read from the fitted curve at half-maximal effect; nearly all actives have a fitted effect of over 45% in size
Vaccinia mCherry – qHTS for Stage-Specific Inhibitors of Vaccinia Orthopoxvirus: mCherry Reporter Primary qHTS | Vaccinia virus mCherry reporter infection, fluorescence | Potency, µM (titrated, usually from 36.5 µM), for inactives: at the highest dose activity change, negative = inhibition, most hits filed as inhibitors | 0.63% of 310,000 active | AID 720579, 2013; calls by dose curve; tested in A549 cells; also: potency is read from the fitted curve at half-maximal effect; nearly all actives have a fitted effect of over 35% in size
LASV entry inh – qHTS for Inhibitors of binding or entry into cells for Lassa Virus; Potency, µM (series often up to 37.9 µM), without a hit: top-dose activity change, negative = inhibition, hits mostly inhibitors; AID 540256, 2011; Lassa virus pseudotype entry inhibition, cell reporter; 1.2% of 300,000 active; calls by dose curve; tested in HEK293 cells; also: potency is read from the fitted curve at half-maximal effect; nearly all actives have a fitted effect of over 50% in size
The depositor's hits bear a star; i = inactive; ? = inconclusive; . = no result shown; [ ] = remark or other dose. % is scaled to controls: 0 for no effect and ±100 for the full control effect.

SMILES | VACV Venus inh | MARV entry inh | HCMV antiviral | FMDV inh | Vaccinia mCherry | LASV entry inh
Cc1cc(C)c(NC(=O)CC(=O)c2ccccc2)c(Cl)c1 | 2% | 4%[46.1 µM] | ? | -11% | i | 22%[46.1 µM]
CC(=O)OC[C@H]1O[C@H](CC=NO[C@H](C)c2cn([C@@H]3COC[C@@H]3O)nn2)C=C[C@@H]1OC(C)=O | . | -12%[14.2 µM] | . | . | . | .
O=C(NCc1ccccc1Cl)c1ccc2c(c1)N(Cc1ccccc1)C(=O)CS2 | -20% | . | -65* | 23% | -22% | -27%[46.1 µM]
CCc1ccc(S(=O)(=O)NCc2nc(N3CCCC3)c3cccc(C)c3n2)cc1 | 1% | . | . | 9% | -1% | .
Cc1ccc(C(=O)N2CCN(c3ccc(F)cc3)CC2)cc1S(=O)(=O)N1CCCCC1 | -16% | ? | -84* | ? | ? | ?
COc1ccc(C(C#N)CC(=O)c2ccc(OC)c(OCc3ccccc3)c2)cc1OC (stereo not given) | ? | . | -70* | ? | -18% | .
CCC(C)c1ccc2oc(-c3ccc(NC(=O)Cn4cnc5c(=O)n(C)c(=O)n(C)c54)cc3)nc2c1 (stereo not given) | . | ? | -73* | 14% | . | ?
CC(=O)Nc1ccccc1OCc1cc(=O)n2c(C)csc2n1 | 8% | -15%[46.1 µM] | -1 | -1% | -4% | -6%[46.1 µM]
COc1ccc(CCNC(=O)C2CCCN(c3nc(C)cc(C)n3)C2)cc1 (stereo not given) | -6% | 6%[46.1 µM] | -21 | ? | -10% | -4%
Cc1ccc(C2c3[nH]c4ccccc4c3CCN2C(=O)CCc2ccccc2)cc1 (stereo not given) | -3% | . | -86* | -5% | -24% | 3.2µM*
Cc1cccc(-c2cc(C(=O)Nc3sc(C)c(C)c3C(N)=O)c3ccccc3n2)c1 | -9% | ? | 2 | 0% | i | -23%
C=C(CCC(=O)c1ccccc1)C(=O)c1ccccc1 | ? | ? | -81* | ? | -17% | ?
CC(C)[N+]1(C)[C@@H]2CC[C@H]1CC(OC(=O)[C@@H](CO)c1ccccc1)C2 (stereo not given in full) | . | . | . | -7% | . | .
O=C(N/N=C/c1cccs1)c1ccc(NC(=O)c2ccccc2Cl)cc1 | -17% | ? | -65* | -13% | i | 5%
C[C@@H]1CN([C@H](C)CO)C(=O)c2cccc(NC(=O)Nc3ccc(F)cc3)c2O[C@H]1CN(C)C(=O)Nc1ccc(C(F)(F)F)cc1 | ? | . | -61* | ? | -28% | .
COC(=O)C(Cc1c[nH]c2ccccc12)NC(=O)c1cc(-c2ccc(OC)c(OC)c2)oc1C (stereo not given) | -17% | ? | 43 | -28% | -25% | 10µM*
C=C(C)COc1ccc(-c2[nH]ncc2Oc2ccccc2OCC)c(O)c1 | ? | ? | -17 | -9% | . | ?
CCN(C(=O)CN1c2ccccc2CC1C)c1c(N)n(Cc2ccccc2)c(=O)[nH]c1=O (stereo not given) | 10% | ? | -64* | -12% | -3% | -1%[46.1 µM]
Cc1cc(C)nc(NNS(=O)(=O)c2ccc(Cl)cc2)n1 | -8% | ? | -61* | 2% | -13% | 11%
Cc1ccc(F)cc1C(=O)N1CCCCC1c1cc(C(=O)Nc2ccncc2)no1 (stereo not given) | . | . | -16 | . | . | .
CSCSC1=C(C#N)C(c2ccc(Cl)cc2)C(C(C)=O)=C(C)N1 (stereo not given) | . | 1% | . | . | . | .
CC(C)[n+]1ccn(C2=C([O-])c3ccccc3C(=O)/C2=N\S(=O)(=O)c2ccccc2)c1 | ? | ? | -87* | ? | ? | 2%
Cc1nnc(SCc2nnc(-c3cccs3)o2)n1Cc1ccccc1 | -8% | -16% | -7 | -10% | i | 7%
COc1ccc(NC(=S)NCCC(c2ccccc2)c2ccccc2)c(OC)c1 | ? | ? | -60* | -15% | ? | ?
O=C(Cn1ncc2c3ccccc3n(Cc3ccccc3F)c2c1=O)NCCc1ccc(Cl)cc1 | -23% | -2%[46.1 µM] | 23 | 15% | -12% | 18%[46.1 µM]
